Assay results as given in the supplement of paper PMC11732987, “Enantioselective OTUD7B fragment discovery through chemoproteomics screening and high-throughput optimisation” (Communications Chemistry, 2025).

Legend:
Assay in all cases: log2 ratio of Biotin-Ahx-Ub-VS probe labelling (fragment/DMSO); higher = less target engagement (more negative = stronger competition), active = hit call of the paper (q ≤ 0.05, log2 ratio ≤ -1)
Details in all cases: compound concentration: 200 uM; treatment time: 3 h
USP34 = USP34 (UniProt Q70CQ2)
Outline: (§1)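 HEK293T lysate in Tris/CHAPS/IGEPAL buffer with protease inhibitors (495 µg per sample) was given fragment at 200 µM or vehicle for 3 h, in triplicate. It then received Biotin-Ahx-Ub-VS at 0.5 µM final for 1 h. Labelled DUBs were NeutrAvidin-enriched, digested with LysC and trypsin, and run by diaPASEF LC-MS/MS. Values are average log2 fragment/vehicle ratios by unpaired t-test on global-median-normalised Spectronaut quantities of proteins with ≥2 unique peptides.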

USP36 = molecular target: T1, USP36 (UniProt Q9P275)
T1 sequence (whole entry): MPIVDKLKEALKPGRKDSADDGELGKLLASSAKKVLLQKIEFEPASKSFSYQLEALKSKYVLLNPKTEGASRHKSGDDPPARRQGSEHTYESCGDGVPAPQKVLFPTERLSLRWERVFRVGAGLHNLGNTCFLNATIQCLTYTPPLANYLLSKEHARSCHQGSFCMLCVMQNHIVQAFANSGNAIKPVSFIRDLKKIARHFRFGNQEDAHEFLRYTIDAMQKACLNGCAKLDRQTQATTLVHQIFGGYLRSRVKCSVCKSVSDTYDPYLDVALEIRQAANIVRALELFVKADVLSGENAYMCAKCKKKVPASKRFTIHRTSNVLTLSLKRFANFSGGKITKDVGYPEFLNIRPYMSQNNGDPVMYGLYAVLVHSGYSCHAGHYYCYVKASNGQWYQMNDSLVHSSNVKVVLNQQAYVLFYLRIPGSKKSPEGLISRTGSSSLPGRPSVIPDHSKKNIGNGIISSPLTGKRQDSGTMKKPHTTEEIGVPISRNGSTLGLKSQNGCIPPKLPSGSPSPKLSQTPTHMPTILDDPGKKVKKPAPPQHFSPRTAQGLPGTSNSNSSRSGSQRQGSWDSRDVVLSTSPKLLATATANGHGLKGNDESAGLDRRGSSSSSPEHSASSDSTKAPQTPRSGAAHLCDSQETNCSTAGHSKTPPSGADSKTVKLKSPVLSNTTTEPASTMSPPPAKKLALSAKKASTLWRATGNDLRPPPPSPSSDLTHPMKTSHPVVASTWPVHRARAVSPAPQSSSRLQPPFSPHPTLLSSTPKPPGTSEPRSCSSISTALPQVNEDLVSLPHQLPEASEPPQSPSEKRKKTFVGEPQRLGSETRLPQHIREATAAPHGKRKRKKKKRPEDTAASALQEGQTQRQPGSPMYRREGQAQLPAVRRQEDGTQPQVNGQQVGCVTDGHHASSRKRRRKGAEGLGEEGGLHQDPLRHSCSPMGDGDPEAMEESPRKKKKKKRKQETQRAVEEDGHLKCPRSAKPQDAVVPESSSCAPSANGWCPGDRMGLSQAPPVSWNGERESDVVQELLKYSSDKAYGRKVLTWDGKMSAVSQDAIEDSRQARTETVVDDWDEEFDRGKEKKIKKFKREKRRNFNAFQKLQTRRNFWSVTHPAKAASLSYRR
Outline: as §1

USP38 = molecular target: T2, USP38 (UniProt Q8NB14)
T2 sequence (whole entry): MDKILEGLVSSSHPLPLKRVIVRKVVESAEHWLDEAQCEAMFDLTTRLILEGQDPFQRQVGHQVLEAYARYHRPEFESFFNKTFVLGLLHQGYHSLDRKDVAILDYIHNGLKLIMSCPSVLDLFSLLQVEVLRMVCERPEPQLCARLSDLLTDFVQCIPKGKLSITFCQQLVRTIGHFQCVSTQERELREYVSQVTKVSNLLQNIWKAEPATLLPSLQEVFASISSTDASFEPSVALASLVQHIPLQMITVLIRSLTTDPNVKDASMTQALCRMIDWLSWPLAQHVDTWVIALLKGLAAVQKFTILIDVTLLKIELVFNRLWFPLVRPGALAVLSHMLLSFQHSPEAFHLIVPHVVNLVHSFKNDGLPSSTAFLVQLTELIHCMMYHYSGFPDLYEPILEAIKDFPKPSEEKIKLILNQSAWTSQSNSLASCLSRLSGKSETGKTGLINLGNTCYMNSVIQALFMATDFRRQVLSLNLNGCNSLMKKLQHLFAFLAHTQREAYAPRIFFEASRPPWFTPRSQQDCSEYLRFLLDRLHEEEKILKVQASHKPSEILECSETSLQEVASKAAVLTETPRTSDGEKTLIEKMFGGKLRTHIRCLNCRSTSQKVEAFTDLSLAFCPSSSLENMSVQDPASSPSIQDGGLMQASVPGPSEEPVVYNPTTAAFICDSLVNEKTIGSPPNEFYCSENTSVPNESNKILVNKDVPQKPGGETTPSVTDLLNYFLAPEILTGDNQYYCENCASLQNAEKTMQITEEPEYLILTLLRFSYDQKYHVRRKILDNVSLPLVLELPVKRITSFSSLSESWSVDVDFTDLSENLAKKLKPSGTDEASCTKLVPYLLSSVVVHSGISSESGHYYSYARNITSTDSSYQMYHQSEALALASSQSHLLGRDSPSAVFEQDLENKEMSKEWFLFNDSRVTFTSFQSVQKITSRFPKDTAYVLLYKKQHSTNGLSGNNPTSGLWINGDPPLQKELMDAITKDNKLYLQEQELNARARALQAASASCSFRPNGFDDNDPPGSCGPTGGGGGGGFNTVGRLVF
Outline: as §1

USP39 = molecular target: T3, USP39 (UniProt Q53GS9)
T3 sequence (whole entry): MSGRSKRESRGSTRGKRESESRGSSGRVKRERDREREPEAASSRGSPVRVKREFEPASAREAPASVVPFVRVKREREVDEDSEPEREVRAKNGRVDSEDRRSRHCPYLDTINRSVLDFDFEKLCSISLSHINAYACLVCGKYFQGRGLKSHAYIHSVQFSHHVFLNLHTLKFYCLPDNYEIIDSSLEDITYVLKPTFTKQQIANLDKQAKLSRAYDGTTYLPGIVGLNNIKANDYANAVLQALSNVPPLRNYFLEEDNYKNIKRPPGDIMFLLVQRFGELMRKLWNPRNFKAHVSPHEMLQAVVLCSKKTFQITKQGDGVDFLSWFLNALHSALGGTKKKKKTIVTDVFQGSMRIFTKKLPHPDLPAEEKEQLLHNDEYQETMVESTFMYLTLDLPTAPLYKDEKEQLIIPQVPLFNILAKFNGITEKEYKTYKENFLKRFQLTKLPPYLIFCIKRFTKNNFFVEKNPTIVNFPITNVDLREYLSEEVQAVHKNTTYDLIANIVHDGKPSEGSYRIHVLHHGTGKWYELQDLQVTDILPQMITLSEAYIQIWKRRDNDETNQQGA
Outline: as §1

USP4 = molecular target: T4, USP4 (UniProt Q13107)
T4 sequence (whole entry): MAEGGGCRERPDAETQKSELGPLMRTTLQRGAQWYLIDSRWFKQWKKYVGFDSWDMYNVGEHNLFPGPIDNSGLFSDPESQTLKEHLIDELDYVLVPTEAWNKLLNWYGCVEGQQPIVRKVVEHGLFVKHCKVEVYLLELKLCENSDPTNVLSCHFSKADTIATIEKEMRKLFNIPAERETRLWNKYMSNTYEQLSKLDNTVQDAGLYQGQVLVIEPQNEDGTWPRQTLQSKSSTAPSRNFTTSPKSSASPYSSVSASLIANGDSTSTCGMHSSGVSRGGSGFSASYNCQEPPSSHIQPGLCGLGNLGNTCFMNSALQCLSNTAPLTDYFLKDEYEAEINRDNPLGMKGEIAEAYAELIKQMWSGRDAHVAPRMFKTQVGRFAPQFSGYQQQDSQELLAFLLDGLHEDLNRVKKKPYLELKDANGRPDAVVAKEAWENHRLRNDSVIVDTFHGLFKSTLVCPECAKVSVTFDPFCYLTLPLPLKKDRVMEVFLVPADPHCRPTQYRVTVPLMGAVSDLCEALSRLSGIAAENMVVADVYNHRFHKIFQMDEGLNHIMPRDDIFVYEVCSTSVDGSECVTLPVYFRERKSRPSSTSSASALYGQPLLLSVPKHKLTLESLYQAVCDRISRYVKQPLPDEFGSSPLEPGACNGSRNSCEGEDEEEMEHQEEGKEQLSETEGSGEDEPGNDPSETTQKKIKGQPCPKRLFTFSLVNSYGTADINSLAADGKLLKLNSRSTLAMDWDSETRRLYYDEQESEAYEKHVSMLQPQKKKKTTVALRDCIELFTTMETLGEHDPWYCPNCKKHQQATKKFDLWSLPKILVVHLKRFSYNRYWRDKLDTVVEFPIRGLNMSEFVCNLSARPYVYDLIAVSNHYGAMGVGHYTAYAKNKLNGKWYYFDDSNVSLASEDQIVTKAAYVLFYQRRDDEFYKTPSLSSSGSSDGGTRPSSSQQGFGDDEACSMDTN
Outline: as §1

Measured: log2 ratio of Biotin-Ahx-Ub-VS probe labelling

Sequence of USP34 (Q70CQ2 whole entry, the tested form may be a part): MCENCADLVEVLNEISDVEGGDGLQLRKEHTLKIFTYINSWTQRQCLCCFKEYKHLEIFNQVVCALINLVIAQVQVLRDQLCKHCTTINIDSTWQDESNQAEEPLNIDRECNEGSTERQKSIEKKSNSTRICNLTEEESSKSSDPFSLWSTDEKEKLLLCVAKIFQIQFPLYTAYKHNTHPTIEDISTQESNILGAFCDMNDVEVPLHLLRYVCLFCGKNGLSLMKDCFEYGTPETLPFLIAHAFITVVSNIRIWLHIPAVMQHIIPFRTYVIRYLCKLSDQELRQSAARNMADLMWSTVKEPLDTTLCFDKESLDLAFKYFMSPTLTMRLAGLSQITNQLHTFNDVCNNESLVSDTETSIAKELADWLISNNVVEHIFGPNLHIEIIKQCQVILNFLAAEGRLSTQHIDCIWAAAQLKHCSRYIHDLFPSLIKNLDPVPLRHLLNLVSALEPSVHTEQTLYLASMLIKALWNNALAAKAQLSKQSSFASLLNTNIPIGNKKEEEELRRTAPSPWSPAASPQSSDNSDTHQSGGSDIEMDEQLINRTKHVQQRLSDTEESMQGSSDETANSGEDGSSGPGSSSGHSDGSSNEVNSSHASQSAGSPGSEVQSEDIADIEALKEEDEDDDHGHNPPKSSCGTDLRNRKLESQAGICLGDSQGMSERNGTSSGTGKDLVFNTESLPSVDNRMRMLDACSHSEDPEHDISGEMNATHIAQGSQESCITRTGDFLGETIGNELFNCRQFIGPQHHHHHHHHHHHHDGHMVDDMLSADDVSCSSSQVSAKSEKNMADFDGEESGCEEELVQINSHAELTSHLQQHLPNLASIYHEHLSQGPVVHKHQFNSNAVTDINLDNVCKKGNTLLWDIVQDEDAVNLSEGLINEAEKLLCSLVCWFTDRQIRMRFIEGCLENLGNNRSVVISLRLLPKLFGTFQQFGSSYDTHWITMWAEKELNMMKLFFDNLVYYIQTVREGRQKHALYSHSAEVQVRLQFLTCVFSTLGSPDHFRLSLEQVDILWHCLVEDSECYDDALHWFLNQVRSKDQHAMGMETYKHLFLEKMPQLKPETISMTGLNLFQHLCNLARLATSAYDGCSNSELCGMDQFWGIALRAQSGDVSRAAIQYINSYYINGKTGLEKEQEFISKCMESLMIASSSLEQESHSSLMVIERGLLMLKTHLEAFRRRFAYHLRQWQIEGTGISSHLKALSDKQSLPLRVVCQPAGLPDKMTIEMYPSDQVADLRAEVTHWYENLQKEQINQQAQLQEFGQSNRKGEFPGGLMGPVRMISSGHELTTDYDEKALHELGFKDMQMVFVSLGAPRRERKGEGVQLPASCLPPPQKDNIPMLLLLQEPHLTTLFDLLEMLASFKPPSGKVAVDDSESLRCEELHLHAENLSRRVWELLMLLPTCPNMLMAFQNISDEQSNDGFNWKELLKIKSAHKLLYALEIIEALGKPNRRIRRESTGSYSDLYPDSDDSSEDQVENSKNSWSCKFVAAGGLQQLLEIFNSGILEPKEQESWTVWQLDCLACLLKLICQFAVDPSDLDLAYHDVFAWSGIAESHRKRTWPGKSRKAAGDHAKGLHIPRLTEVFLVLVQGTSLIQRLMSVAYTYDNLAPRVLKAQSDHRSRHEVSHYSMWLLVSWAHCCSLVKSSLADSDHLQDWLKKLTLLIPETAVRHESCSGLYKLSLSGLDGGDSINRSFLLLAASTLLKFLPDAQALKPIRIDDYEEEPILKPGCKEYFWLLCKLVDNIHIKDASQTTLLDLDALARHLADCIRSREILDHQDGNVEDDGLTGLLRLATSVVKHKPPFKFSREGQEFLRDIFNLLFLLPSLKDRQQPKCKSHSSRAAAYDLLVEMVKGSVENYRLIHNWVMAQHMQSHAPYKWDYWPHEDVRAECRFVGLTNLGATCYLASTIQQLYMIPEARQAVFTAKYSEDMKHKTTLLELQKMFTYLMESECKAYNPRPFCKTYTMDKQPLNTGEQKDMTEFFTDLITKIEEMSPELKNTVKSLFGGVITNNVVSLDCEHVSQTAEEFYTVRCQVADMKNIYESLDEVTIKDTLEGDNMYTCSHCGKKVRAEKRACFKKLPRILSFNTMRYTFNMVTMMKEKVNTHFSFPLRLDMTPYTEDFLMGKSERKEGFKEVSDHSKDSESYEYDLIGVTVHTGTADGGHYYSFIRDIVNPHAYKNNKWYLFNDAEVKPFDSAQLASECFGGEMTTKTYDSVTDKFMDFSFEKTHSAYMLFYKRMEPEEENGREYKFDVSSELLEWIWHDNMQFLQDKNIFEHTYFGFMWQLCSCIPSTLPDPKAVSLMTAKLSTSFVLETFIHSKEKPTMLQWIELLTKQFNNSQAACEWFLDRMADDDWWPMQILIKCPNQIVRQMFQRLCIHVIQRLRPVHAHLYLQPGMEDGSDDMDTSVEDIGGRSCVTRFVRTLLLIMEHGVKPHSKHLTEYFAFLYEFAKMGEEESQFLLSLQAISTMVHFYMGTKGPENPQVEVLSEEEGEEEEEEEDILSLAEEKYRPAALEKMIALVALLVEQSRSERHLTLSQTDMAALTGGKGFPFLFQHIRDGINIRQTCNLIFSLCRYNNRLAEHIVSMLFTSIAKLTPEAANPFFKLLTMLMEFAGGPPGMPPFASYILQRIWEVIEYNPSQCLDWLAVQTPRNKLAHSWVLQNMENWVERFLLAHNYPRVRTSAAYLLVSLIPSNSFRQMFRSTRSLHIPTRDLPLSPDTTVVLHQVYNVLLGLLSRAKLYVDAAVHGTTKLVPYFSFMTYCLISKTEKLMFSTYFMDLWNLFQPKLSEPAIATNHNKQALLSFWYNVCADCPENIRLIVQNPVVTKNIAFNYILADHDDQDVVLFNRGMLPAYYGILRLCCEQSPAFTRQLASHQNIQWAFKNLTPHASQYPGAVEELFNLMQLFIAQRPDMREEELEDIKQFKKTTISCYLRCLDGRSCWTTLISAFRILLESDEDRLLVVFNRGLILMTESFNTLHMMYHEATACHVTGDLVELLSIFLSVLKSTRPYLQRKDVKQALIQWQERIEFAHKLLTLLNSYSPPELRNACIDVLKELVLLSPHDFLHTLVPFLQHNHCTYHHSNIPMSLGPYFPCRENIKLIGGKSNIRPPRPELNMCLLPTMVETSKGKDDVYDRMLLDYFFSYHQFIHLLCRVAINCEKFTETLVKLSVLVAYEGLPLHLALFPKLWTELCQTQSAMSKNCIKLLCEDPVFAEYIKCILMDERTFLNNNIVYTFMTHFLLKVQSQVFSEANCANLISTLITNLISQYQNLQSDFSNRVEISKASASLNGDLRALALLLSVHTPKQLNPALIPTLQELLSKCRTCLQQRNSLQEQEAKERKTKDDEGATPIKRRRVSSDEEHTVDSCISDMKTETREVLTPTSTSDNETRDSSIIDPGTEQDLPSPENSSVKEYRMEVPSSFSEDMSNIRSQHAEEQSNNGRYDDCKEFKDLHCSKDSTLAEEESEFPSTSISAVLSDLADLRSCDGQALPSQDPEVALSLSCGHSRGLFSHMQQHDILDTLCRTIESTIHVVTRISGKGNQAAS

O=C(CCl)N1CCOC2(CCC2)CC1
inactive: USP34 -0.139 | USP36 -0.163 | USP38 -0.056 | USP39 0.138 | USP4 -0.409
